Screens (PubChem)
IL-1B inflam inh: blocks inflammasome-driven IL-1 beta release; THP-1 LPS/ATP IL-1B secretion, AlphaLISA, 16 h; stronger effect = lower value; activity change, % at 57.5 µM; 360,000 compounds, 4.7% hits; AID 743279; in the data active = activity change below about -50%; inconclusive = mostly about -30% to -49%; note: % is set by controls: 0 for no effect and ±100 for the full control effect
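THP-1 cells pretreated 1 hr with compounds (up to 57.5 uM final), then stimulated with LPS (250 ng/mL final) plus ATP (1.25 mM final); secreted IL-1B measured by AlphaLISA after 16 hr, decreased signal indicating inhibition.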
HepG2 viability: HepG2 cytotoxicity, counter-screen for TGF-b inhibitors | HepG2 CAGA-GFP viability, ATP luminescence, 18 h | Potency, µM (top dose mostly 46.1 µM), inactives show top-dose activity change, negative = cytotoxicity, actives largely listed as cytotoxic | 410,000 compounds, 0.76% hits | AID 588856; note: potency is the fitted concentration of half-maximal effect
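CellTiter-Glo luminescence gave cytotoxicity after 18 hours at 37 degrees C. The cells were HepG2 CAGA-GFP in 1% FBS DMEM, stimulated with 500 pg/mL TGF-beta after compound addition. %Activity was normalised to no-cell wells (complete cell-killing) and DMSO (no toxicity), and curves were fitted and classified.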
TDP1 cell CPT: growth inhibition of DT40 Tdp1-/-;hTDP1 cells with camptothecin (screen for TDP1 inhibitors); chicken DT40 Tdp1-/-;hTDP1 cells + 20 nM CPT, ATP luminescence, 48 h; Potency, µM (titrated, usually from 46.2 µM), for the others: at the top dose activity change, negative = growth inhibition, most hits filed as inhibitors; 420,000 compounds, 12% hits; AID 686979; note: potency is the fitted concentration of half-maximal effect; % is set by controls: 0 for no effect and ±100 for the full control effect; nearly all actives have a fitted effect of over 55% in size
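Chicken DT40 Tdp1-/- cells stably complemented with human TDP1 were seeded at 400 cells/well in medium containing 20 nM camptothecin, exposed to pin-transferred compounds, and grown at 37 °C for at least 48 hr. Viability was read as ATP luminescence.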
TDP1 cell noCPT: qHTS for Inhibitors of human tyrosyl-DNA phosphodiesterase 1 (TDP1): qHTS in cells in absence of CPT; DT40 Tdp1-/- hTDP1 cells, no CPT, ATP luminescence, 48 h; Potency, µM (titrated, usually from 46.2 µM), inactives show top-dose activity change, negative = growth inhibition, hits mostly inhibitors; 420,000 compounds, 15% hits; AID 686978, 2013; note: potency is the fitted concentration of half-maximal effect; % is set by controls: 0 for no effect and ±100 for the full control effect; nearly all actives have a fitted effect of over 55% in size
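Readout: luminescence from CellTiter-Glo after 30 min in the dark at RT. Cells: DT40 Tdp1-/- with stable hTDP1, 400/well. Exposure: compounds alone, ≥48 hr, 37 °C.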
TGFb SMAD3 inh: inhibitors of TGF-b signaling; HepG2 CAGA-GFP TGF-b/SMAD3 reporter, GFP fluorescence, 18 h; TGF-beta stimulated, 500 pg/mL final; Potency, µM (doses to about 46.1 µM), without a hit: top-dose activity, negative = inhibition, hits mostly inhibitors; 410,000 compounds, 1.2% hits; AID 588855; note: potency is the fitted concentration of half-maximal effect; % is set by controls: 0 for no effect and ±100 for the full control effect; nearly all actives have a fitted effect of over 65% in size
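HEPG2 CAGA-GFP, 1000 cells/well; 2 h settle, 37 C; cpd via pin tool; TGF-b 500 pg/mL final; 18 h, 37 C; GFP imaging ex488/em500-530; %Activity normalised to -TGF-b and +DMSO controls; CRC fit, curve class.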
TDP1 block: inhibitors of human tyrosyl-DNA phosphodiesterase TDP1 | Q9NUW8 | recombinant TDP1, AlphaScreen DNA substrate cleavage | Potency, µM (top dose mostly 130 µM), for inactives: at the highest dose activity change, negative = inhibition, usual class: inhibitors | 350,000 compounds, 0.28% hits | AID 485290; note: potency is the fitted concentration of half-maximal effect; % is set by controls: 0 for no effect and ±100 for the full control effect; nearly all actives have a fitted effect of over 40% in size
Target sequence (Q9NUW8 whole entry, looked up): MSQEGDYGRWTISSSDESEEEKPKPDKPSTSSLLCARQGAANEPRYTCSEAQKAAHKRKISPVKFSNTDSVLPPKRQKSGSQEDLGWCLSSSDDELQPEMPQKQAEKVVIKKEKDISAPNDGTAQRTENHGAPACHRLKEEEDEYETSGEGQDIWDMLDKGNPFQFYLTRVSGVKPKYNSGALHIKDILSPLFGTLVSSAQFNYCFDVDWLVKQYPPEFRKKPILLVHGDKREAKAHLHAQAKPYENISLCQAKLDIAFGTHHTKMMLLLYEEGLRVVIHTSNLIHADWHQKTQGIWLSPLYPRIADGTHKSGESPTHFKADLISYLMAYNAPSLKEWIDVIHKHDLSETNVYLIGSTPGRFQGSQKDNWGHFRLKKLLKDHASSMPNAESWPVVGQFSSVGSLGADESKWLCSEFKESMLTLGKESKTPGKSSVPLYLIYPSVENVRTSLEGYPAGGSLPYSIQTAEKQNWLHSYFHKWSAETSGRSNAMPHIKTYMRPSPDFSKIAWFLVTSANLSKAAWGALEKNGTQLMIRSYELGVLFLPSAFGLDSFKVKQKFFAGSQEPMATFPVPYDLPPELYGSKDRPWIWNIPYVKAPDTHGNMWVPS
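Tdp1 1 nM final; 15 min RT w/ cpd; substrate 15 nM, 5 min; beads 10 ug/ml, 10 min; AlphaScreen read. Neg ctrl: no enzyme.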
Numbers without * were called inactive; [ ] = another dose, or the depositor's remark. Hits are enriched below; roughly 18% of the tested compounds scored in any of these assays. Unless noted, calls come from the whole dose curve; as a rule, active = well fitted curve in the direction sought with a large enough effect; inconclusive = small, poorly fitted or top-dose-only effect, or another doubt; inactive = no such curve, though single readings can be large; an effect the other way counts as inactive or inconclusive.

O=C(Nc1nc2ccccc2s1)c1cnccn1 was read as IL-1B inflam inh 10.6, HepG2 viability -34.8%, TDP1 cell CPT inconclusive, TDP1 cell noCPT inconclusive, TGFb SMAD3 inh -5.2% and TDP1 block -1.1%.
O=C(O)c1ccc(N/N=C/c2ccc(-c3cc(Cl)ccc3Cl)o2)cc1 was read as IL-1B inflam inh inconclusive, HepG2 viability 17.6%, TDP1 cell CPT 25.9µM*, TDP1 cell noCPT inconclusive, TGFb SMAD3 inh -6.2% and TDP1 block 70.8µM*.
For COc1ccc(-c2nonc2NC(=O)c2oc3ccccc3c2C)cc1OC the results were IL-1B inflam inh 0.0, HepG2 viability -12.7%, TDP1 cell CPT -24.6%, TDP1 cell noCPT -16.4%, TGFb SMAD3 inh -12.8% and TDP1 block -3.0%.
Screening C=CCNC(=O)/C(C#N)=C/c1c(C)nn(-c2ccc(Cl)cc2)c1Cl returned IL-1B inflam inh -56.8*, HepG2 viability -42.7%, TDP1 cell CPT inconclusive, TDP1 cell noCPT 23.1µM*, TGFb SMAD3 inh -13.2% and TDP1 block 5.5%.
`CC(COc1ccccc1)N1CCC(CO)(CCc2ccccc2)CC1` (stereo not given) gave IL-1B inflam inh -66.6*, HepG2 viability -18.0%, TDP1 cell CPT inconclusive, TDP1 cell noCPT inconclusive, TGFb SMAD3 inh -5.6% and TDP1 block -3.5%.
For O=C(CNC(=O)c1cc(Cl)cc([N+](=O)[O-])c1)OCC(=O)N1CCCCC1 the results were IL-1B inflam inh -73.7*, HepG2 viability -9.4%, TDP1 cell CPT -17.6%, TDP1 cell noCPT 0.3%, TGFb SMAD3 inh -23.3% and TDP1 block 2.0%[56.1 µM].
CCOc1ccc(C(=O)Nc2cccc(NC(=O)c3ccco3)c2)cc1Cl was read as HepG2 viability -6.3%, TDP1 cell CPT inconclusive, TDP1 cell noCPT 16.4µM*, TGFb SMAD3 inh -0.4% and TDP1 block 0.4%[12.3 µM].
COc1ccccc1CCNc1ncnc2nc[nH]c12 was read as HepG2 viability -15.6%, TDP1 cell CPT inconclusive, TDP1 cell noCPT inconclusive, TGFb SMAD3 inh 23.7% and TDP1 block 0.6%.
Screening O=C(COC(=O)CCC(=O)c1ccc(Cl)cc1)NCC1CCCO1 (stereo not given) returned IL-1B inflam inh 17.7, HepG2 viability 20.1%, TDP1 cell CPT -6.0%, TDP1 cell noCPT -12.3%, TGFb SMAD3 inh 32.8% and TDP1 block 5.8%.
Cc1cccc(C(=O)N2CCCC(N3CCN(Cc4ccc5c(c4)OCO5)CC3)C2)n1 (stereo not given) was read as IL-1B inflam inh 15.0, HepG2 viability -12.6%, TDP1 cell CPT -9.8%, TDP1 cell noCPT 8.8%, TGFb SMAD3 inh 3.5% and TDP1 block 0.0%.
Screening CCn1c(CCc2ccccc2)n[nH]c1=S returned IL-1B inflam inh -6.3, HepG2 viability -35.5%, TDP1 cell CPT -6.9%, TDP1 cell noCPT inconclusive, TGFb SMAD3 inh 0.1% and TDP1 block 4.9%.
For COc1cccc(/C=N/n2c(C)nc3ccccc32)c1OC the results were IL-1B inflam inh -13.1, HepG2 viability -36.3%, TDP1 cell CPT inconclusive, TDP1 cell noCPT inconclusive, TGFb SMAD3 inh 3.3% and TDP1 block 0.0%.
For Cc1ccccc1NC(=O)NCCCN1CCCC1 the results were IL-1B inflam inh 35.3, HepG2 viability -0.9%, TDP1 cell CPT -17.8%, TDP1 cell noCPT 12.3%, TGFb SMAD3 inh 1.6% and TDP1 block 4.6%.
For CCN(CC)CCNC(=O)C(Oc1ccccc1)Oc1ccccc1 the results were IL-1B inflam inh -1.8, HepG2 viability 6.1%, TDP1 cell CPT 12.4%, TDP1 cell noCPT 4.2% and TGFb SMAD3 inh 0.7%.
Screening Cc1ccc2nc(-c3ccc(-c4cccc(Cl)c4)cc3)c(NCc3ccccc3)n2c1 returned IL-1B inflam inh 8.0, HepG2 viability -24.3%, TDP1 cell CPT inconclusive, TDP1 cell noCPT inconclusive, TGFb SMAD3 inh -7.1% and TDP1 block 6.5%.
COc1ccc(C(=O)/C=C/C(=O)N(Cc2ccccc2OC)C(C(=O)NC2CCCCC2)c2ccncc2)c(O)c1 (stereo not given) was read as IL-1B inflam inh -77.9*, HepG2 viability 9.2%, TDP1 cell CPT inconclusive, TDP1 cell noCPT 20.6µM*, TGFb SMAD3 inh inconclusive and TDP1 block 2.3%.
`O=C(NCc1cccnc1)C(=O)NCC(c1ccco1)N1CCN(c2ccccc2F)CC1` (stereo not given) gave IL-1B inflam inh 7.4, HepG2 viability -0.7%, TDP1 cell CPT -3.2%, TDP1 cell noCPT -27.6%, TGFb SMAD3 inh -2.7% and TDP1 block 0.0%.
Screening O=c1c2ccccc2sn1-c1cccc(Cl)c1 returned IL-1B inflam inh -102.4*, HepG2 viability -64.5%, TDP1 cell CPT 1.84µM*, TDP1 cell noCPT 2.31µM* and TGFb SMAD3 inh inconclusive.
Screening c1ccc(-c2oc3ncnc(NCCCN4CCOCC4)c3c2-c2ccccc2)cc1 returned IL-1B inflam inh -22.2, HepG2 viability -70.3%, TDP1 cell CPT inconclusive, TDP1 cell noCPT 23.1µM*, TGFb SMAD3 inh 0.4% and TDP1 block 4.1%.
`Fc1ccc(C2Nc3cccc4cccc(c34)N2)cc1` gave IL-1B inflam inh -18.2, HepG2 viability -5.6%, TDP1 cell CPT inconclusive, TDP1 cell noCPT inconclusive and TGFb SMAD3 inh 5.1%.
`CCOC(=O)N1CCN(c2c(NCc3ccc(F)cc3)c(=O)c2=O)CC1` gave IL-1B inflam inh 41.5, HepG2 viability 3.4%, TDP1 cell CPT 4.11µM*, TDP1 cell noCPT 3.26µM*, TGFb SMAD3 inh inconclusive and TDP1 block 7.7%.
`Cc1ccc(NC(=O)c2cc3cc(OC(F)(F)F)ccc3[nH]2)cc1` gave IL-1B inflam inh inconclusive, HepG2 viability -7.6%, TDP1 cell CPT -1.8%, TDP1 cell noCPT -26.2%, TGFb SMAD3 inh -2.2% and TDP1 block -3.5%.
`CCOc1cc(N2CCOCC2)c(OCC)cc1NC(=O)c1ccc(C)cc1` gave IL-1B inflam inh 6.3, HepG2 viability 4.1%, TDP1 cell CPT inconclusive, TDP1 cell noCPT 9.2µM*, TGFb SMAD3 inh 12.0% and TDP1 block 0.5%.
COC(=O)c1cn[nH]c1NC(=S)Nc1ccc(C)cc1Cl was read as IL-1B inflam inh 19.4, HepG2 viability -6.0%, TDP1 cell CPT inconclusive, TDP1 cell noCPT inconclusive, TGFb SMAD3 inh 8.8% and TDP1 block -0.9%.
For CCCCC[C@H](O)/C=C/C=C/C/C=C\CCCC(=O)O the results were TDP1 block 7.5%.
For Cc1ccc(C(=O)COc2ccccc2N2C(=O)c3ccccc3C2=O)cc1 the results were IL-1B inflam inh 22.4, HepG2 viability 7.8%, TDP1 cell CPT 6.0%, TDP1 cell noCPT 1.9%, TGFb SMAD3 inh -3.3% and TDP1 block 0.0%.
